Our source for the z-score and composite z-score values is PubChem BioAssay.

Molecules are shown by their SMILES. Calls of active or inactive are those of the source.

The nature of assay [1]: compound effects on differentiated 3T3-L1 adipocyte viability – cell-based, 3T3-L1 adipocytes, calcein-AM fluorescence, 48 h, basal, profiling panel (AID 1163). The conditions noted are these: 3T3-L1 adipocytes viability, higher = more signal.
Assay [2] in a line: compound effects on hepatocellular carcinoma cell viability – HepG2, calcein-AM fluorescence, 48 h, basal, profiling panel (AID 1164). The conditions noted are these: higher = more signal.
The nature of assay [3]: compound effects on multiple myeloma cell viability – MM1S, calcein-AM fluorescence, 48 h, basal, profiling panel (AID 1165). The conditions noted are these: higher = more signal.
Assay [4] in a line: calcein-AM signal in unstimulated myeloma cells – cell-based, calcein-AM fluorescence, 48 h, PK04 Diversity Set, profiling panel (AID 1166).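 Note: cells grown under basal conditions without added stimulus.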 Particulars: RPMI8226 myeloma viability, higher = more signal.
A short description of assay [5]: JC-1 mitochondrial signal, unstimulated HepG2 cells – cell-based, JC-1 fluorescence, 24 h, 100 nL compound, profiling panel (AID 1167). The conditions noted are these: HepG2 mitochondrial potential, higher = more signal.
Assay [6] in a line: JC-1 mitochondrial signal, unstimulated adipocytes – cell-based, JC-1 fluorescence, 3T3-L1 adipocytes, 24 h, 100 nL compound, profiling panel (AID 1168). Particulars: JC-1 mitochondrial fluorescence, higher = more signal, called active from +8 up or from −8 down.
A short description of assay [7]: JC-1 mitochondrial signal, unstimulated myeloma cells – cell-based, JC-1 fluorescence, RPMI8226, 24 h, 100 nL compound, profiling panel (AID 1169). The conditions noted are these: JC-1 mitochondrial potential fluorescence, higher = more signal.
Assay [8] is described as follows: JC-1 mitochondrial signal, unstimulated MM1S myeloma – cell-based, JC-1 fluorescence, 24 h, 100 nL compound, profiling panel (AID 1170). The conditions noted are these: MM1S mitochondrial potential, higher = more signal.
Assay [9] can be described thus: resazurin metabolic signal in A549 cells – cell-based, resazurin fluorescence, 24 h, PK04 Diversity Set, profiling panel (AID 1171). Particulars: A549 viability, higher = more signal, called active from +8 up or from −8 down. For orientation: The colour change of resazurin is a common sign of viable cells or microbes.
A short description of assay [10]: resazurin metabolic signal in HepG2 cells – cell-based, resazurin fluorescence, 24 h, PK04 Diversity Set, profiling panel (AID 1172). Particulars: HepG2 viability, higher = more signal.
Assay [11] is described as follows: budding yeast growth changes without added modifier – OD600, strain BY4716, 24 h, basal condition, primary screen (AID 1173). Particulars: S. cerevisiae BY4716 growth, OD600, 24 h; higher = more signal, called active from +8 up or from −8 down.
A short description of assay [12]: viability profiling in MM1S myeloma cells – cell-based, resazurin fluorescence, basal, 24 h, PK04 Diversity Set, profiling panel (AID 1174). The conditions noted are these: higher = more signal, called active from +8 up or from −8 down.
In assay [13] the target is Dihydroorotate dehydrogenase (quinone), mitochondrial (Plasmodium falciparum (isolate 3D7)) (UniProt Q08210). As to the kind of experiment: inhibition of P. falciparum DHODH – biochemical, C-terminal His tag, absorbance 600 nm, primary screen (AID 1175).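 Note: recombinant parasite enzyme with a five histidine tag at its C terminus.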 The conditions noted are these: PfDHODH enzyme, DCIP absorbance 600 nm; higher = more signal, called active from +8 up or from −8 down.

A short description of assay [14]: growth modulation of vineyard yeast isolate – strain RM11-1a, OD600, basal, 24 h, primary screen (AID 1177).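 Note: cultures grown under basal conditions with no added stressor.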 Particulars: S. cerevisiae RM11-1a growth, OD600, 24 h; higher = more signal, called active from +8 up or from −8 down.
Assay [15] in a line: growth of efflux-deficient E. coli DRC39 – strain DRC39, OD650, 24 h, E. coli filamentation inducers, primary screen (AID 1178).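 Note: growth measured as culture turbidity by optical density at 650 nm.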 Particulars: E. coli DRC39 acrAB, higher = more signal, called active from +8 up or from −8 down.
Assay [16] can be described thus: growth of efflux-deficient E. coli DRC39 – strain DRC39, OD650, 48 h, E. coli filamentation inducers, primary screen (AID 1179).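 Note: screen aims at cell division blockers that make cells filament.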 The conditions noted are these: E. coli DRC39 delta-acrAB growth, higher = more signal, called active from +8 up or from −8 down.
Assay [17] can be described thus: viability profiling in RPMI8226 myeloma cells – cell-based, resazurin fluorescence, basal, 24 h, PK04 Diversity Set, profiling panel (AID 1180).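 Note: RPMI8826 multiple myeloma cell line at 5000 cells per well.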 Particulars: higher = more signal.
Assay [18] has as its target E3 ubiquitin-protein ligase XIAP (Homo sapiens) (UniProt P98170). The assay is described as follows: small molecules binding XIAP protein – biophysical, small-molecule microarray, fluorescence 635 nm, primary screen (AID 1181).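 Note: score merges 667 nm emission and signal to noise over triplicate slides.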 Particulars: higher = more signal.
The test system of assay [19] is XIP peptide (Xip251-270) binding. The assay is described as follows: XIP fragment 251-270 binding compounds – biochemical, small-molecule microarray, fluorescence 635/667 nm, 0.1 µg/mL protein, primary screen (AID 1182). Particulars: fluorescent protein binding, 635 nm, higher = more signal, called active from +8 up or from −8 down.
The test system of the next assay is XIP peptide (Xip251-270). The assay is described as follows: compounds binding XIP fragment 251-270 – biochemical, small-molecule microarray, fluorescence 635/667 nm, 0.5 µg/mL protein, primary screen (AID 1183). Particulars: fluorescence 635 nm, higher = more signal.

Chain of Dihydroorotate dehydrogenase (quinone), mitochondrial (Plasmodium falciparum (isolate 3D7)) (Q08210 whole entry, looked up): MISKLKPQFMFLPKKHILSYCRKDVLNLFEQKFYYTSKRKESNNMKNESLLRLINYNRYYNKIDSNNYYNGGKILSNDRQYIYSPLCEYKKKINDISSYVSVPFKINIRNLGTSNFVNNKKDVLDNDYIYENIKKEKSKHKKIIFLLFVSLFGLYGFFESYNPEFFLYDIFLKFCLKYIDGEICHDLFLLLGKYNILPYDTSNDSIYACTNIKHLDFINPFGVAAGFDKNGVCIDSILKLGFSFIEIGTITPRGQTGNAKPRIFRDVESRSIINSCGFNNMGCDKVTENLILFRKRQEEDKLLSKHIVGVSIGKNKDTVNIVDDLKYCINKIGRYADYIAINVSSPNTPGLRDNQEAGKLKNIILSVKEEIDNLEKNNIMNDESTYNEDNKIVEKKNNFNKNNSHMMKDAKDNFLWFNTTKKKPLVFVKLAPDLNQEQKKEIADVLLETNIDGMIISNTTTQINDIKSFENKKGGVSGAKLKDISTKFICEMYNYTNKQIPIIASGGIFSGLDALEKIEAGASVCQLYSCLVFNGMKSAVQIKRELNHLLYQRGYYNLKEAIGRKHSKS
Chain of E3 ubiquitin-protein ligase XIAP (Homo sapiens) (P98170 whole entry, looked up, the tested form may be a part): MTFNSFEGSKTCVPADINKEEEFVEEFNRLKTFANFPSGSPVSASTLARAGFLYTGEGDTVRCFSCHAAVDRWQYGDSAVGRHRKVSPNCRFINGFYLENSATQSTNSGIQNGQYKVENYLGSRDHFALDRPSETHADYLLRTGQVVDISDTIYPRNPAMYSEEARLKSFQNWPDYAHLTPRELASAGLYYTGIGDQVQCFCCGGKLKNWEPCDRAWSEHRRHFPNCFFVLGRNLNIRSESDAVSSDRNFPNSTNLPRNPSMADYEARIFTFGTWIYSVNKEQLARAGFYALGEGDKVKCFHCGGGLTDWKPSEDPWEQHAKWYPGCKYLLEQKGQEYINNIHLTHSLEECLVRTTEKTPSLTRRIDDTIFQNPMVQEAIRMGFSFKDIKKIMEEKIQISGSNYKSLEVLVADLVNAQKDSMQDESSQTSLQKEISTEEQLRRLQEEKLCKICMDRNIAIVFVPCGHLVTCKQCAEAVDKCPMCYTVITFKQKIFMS

Take `C=CCN1C(=O)[C@@]2(O[C@@H](CCO)[C@H]([Si](C)(C)c3ccc(OC)cc3)[C@H]2C)c2cc(N3C(=O)c4cccc5cccc3c45)ccc21`: the z-score was -1.3 in assay [1]; -4.72 in [2]; -2.92 in [3]; -4.4 in [4]; -2.34 in [5]; 2.26 (inactive) in [6]. For the same molecule, the z-score in [7] is -1.01; in assay [8], -2.09; in assay [9], -4.58 (inactive); in assay [10], -6.14; in [11] it was 0.275 (inactive); in assay [12], -8.59 (active). The z-score in [14] is 5.51 (inactive); in [15] it was 2.57 (inactive); in assay [16] it was 2.05 (inactive); in [17] it was -6.03. Moreover, the composite z-score was 0.901 (inactive) in assay [13], 0.0411 in assay [18], 0.777 (inactive) in assay [19] and 0.714 with XIP peptide (Xip251-270).
On to `NC(=O)NCC#Cc1ccc2c(c1)[C@]1(C(=O)N2)[C@H](c2ccc(OCCO)cc2)N2[C@H](c3ccccc3)[C@H](c3ccccc3)OC(=O)[C@H]2[C@@H]1C(=O)Nc1nc2ccccc2s1`, for which the z-score in [1] was 1.17; in [2] it was -0.348; in [3], -0.285; in assay [4], 1.55; in assay [5], -3.12; in assay [6] it was 2.65 (inactive). For the same molecule, the z-score was -0.999 in assay [7]; -1.68 in [8]; 0.641 (inactive) in assay [9]; 0.0219 in assay [10]; 1.44 (inactive) in assay [11]; 1.33 (inactive) in assay [12]. Further, the z-score in assay [14] was 3.21 (inactive); in assay [15], 0.606 (inactive); in assay [16], 0.681 (inactive); in assay [17], 1.2. The composite z-score was -0.212 (inactive) in assay [13], -0.0398 in assay [18], 0.245 (inactive) in assay [19] and -0.587 with XIP peptide (Xip251-270).
With `C[N+](C)(C)CCCC[C@@H]1NC(=O)[C@H]2C[C@@H](C(=O)NCCCCCN)[C@@H](c3cccc(OCCO)c3)N2C1=O`, the z-score in assay [1] is 2.1; in [2], -0.468; in assay [3], -0.433; in assay [4], -0.649; in assay [5] it was 1.31; in assay [6], 0.0454 (inactive). Further, the z-score in assay [7] was -0.773; in assay [8], 0.0601; in [9] it was -0.156 (inactive); in assay [10], -0.148; in assay [11], -0.26 (inactive); in assay [12], 1.53 (inactive). Moreover, the z-score in assay [14] was -0.286 (inactive); in assay [15] it was 0.222 (inactive); in assay [16] it was -0.0647 (inactive); in [17], 0.729. The composite z-score in assay [13] is -0.407 (inactive); in [18], -0.163; in assay [19] it was 0.713 (inactive); with XIP peptide (Xip251-270), 0.608.
As to `COCCCNC(=O)[C@@]1(CCS(=O)(=O)c2ccccc2)N=C(c2ccc(OCCCO)cc2)O[C@H]1c1ccccc1CN=[N+]=[N-]`, the z-score in [1] was 2.66; in assay [2], -0.0301; in [3] it was 0.872; in [4] it was -0.532; in assay [5] it was 1.02; in assay [6] it was 0.164 (inactive). Besides, the z-score in assay [7] was -0.866; in assay [8] it was 0.175; in assay [9] it was 0.0658 (inactive); in [10], -0.404; in [11], -0.938 (inactive); in [12], 1.21 (inactive). Moreover, the z-score in assay [14] was -1.49 (inactive); in assay [15], 1.4 (inactive); in [16], 0.502 (inactive); in [17] it was 0.846. Further, the composite z-score in assay [13] is -1.02 (inactive); in [18], 0.0871; in [19], 0.901 (inactive); in the assay on XIP peptide (Xip251-270), 0.67.
On to `CN1C=C(C(=O)OCCS(C)(=O)=O)C(C(=O)OCCS(C)(=O)=O)=CC(CCCO)=CC1c1cccs1` (stereo not given), for which the z-score in [1] is 0.778; in [2] it was 0.615; in [3], 0.175; in assay [4] it was -0.249; in [5] it was 1.9; in [6], 1.93 (inactive). Also, the z-score in assay [7] is 0.0813; in [8], 0.885; in assay [9], 0.776 (inactive); in assay [10], 0.666; in [11], -3.06 (inactive); in [12] it was 1.07 (inactive). The z-score is -1.01 (inactive) in assay [14], 1.26 (inactive) in assay [15], 0.676 (inactive) in [16] and 0.602 in assay [17]. The composite z-score in assay [13] was -4.08 (inactive); in [18] it was 0.0374; in [19], -0.64 (inactive); in the assay on XIP peptide (Xip251-270) it was -0.254.
Turning to `COC(=O)C1=CC(CCCO)=CC(C2CC2)N(Cc2cc3c(cc2Br)OCO3)C=C1C(=O)OC` (stereo not given), the z-score in assay [1] was 1.19; in assay [2], 0.489; in [3] it was 0.0635; in assay [4], 0.627; in assay [5] it was 1.1; in assay [6], 0.857 (inactive). Further, the z-score in [7] was -0.147; in assay [8], 1.28; in [9] it was 0.565 (inactive); in assay [10], 0.365; in assay [11], -1.81 (inactive); in assay [12] it was 1.06 (inactive). Also, the z-score in [14] was -0.847 (inactive); in [15], 0.489 (inactive); in assay [16], -0.0093 (inactive); in [17] it was 1.45. Further, the composite z-score in assay [13] is -0.509 (inactive); in assay [18] it was 0.295; in assay [19] it was 1.68 (inactive); with XIP peptide (Xip251-270), 0.0315.
For the molecule `C/C=C/[C@@H](CCn1cc(CCO[Si](C(C)C)(C(C)C)C(C)C)nn1)[Si](C)(C)c1ccc(OC)cc1`, the z-score in assay [1] was 0.925; in [2] it was 0.359; in assay [3] it was -1.17; in [4] it was -1.21; in assay [5], 3.71; in assay [6] it was 1.12 (inactive). Besides, the z-score in [7] is 0.236; in [8], 2.03; in [9] it was 7.86 (inactive); in assay [10], 4.46; in assay [11], -2.21 (inactive); in assay [12], 1.91 (inactive). Further, the z-score in assay [14] was -4 (inactive); in [15] it was 2.42 (inactive); in [16], 1.89 (inactive); in [17] it was 5.22. For the same molecule, the composite z-score in [13] was -1.14 (inactive); in assay [18], -0.169; in assay [19], -0.411 (inactive); with XIP peptide (Xip251-270) it was -1.48.
For `C=C[C@H](OC)[C@@H](OC(=O)Nc1ccc(OC)cc1)c1ccc(OC)c(O)c1`, the z-score was 0.922 in assay [1]; -0.737 in [2]; 0.478 in assay [3]; 0.294 in assay [4]; -0.638 in assay [5]; 1.02 (inactive) in assay [6]. Also, the z-score in [7] is 0.756; in assay [8] it was 0.206; in assay [9] it was 0.304 (inactive); in assay [10], 0.895; in assay [11], -1.01 (inactive); in assay [12], 1.12 (inactive). In addition, the z-score in assay [14] is 0.0923 (inactive); in assay [15], 1.89 (inactive); in assay [16], 1.29 (inactive); in [17] it was 1.15. Moreover, the composite z-score in assay [13] was 0.465 (inactive); in assay [18], 0.0073; in [19], 1.11 (inactive); with XIP peptide (Xip251-270), -1.18.
